TSHR agonist – qHTS Assay for Agonists of the Thyroid Stimulating Hormone Receptor | HEK293-CNG-TSHR cells (CNG channel as cAMP sensor), membrane potential dye, cAMP | Potency, µM (doses to about 57.1 µM), usual class: activators | hit rate 0.48% among 73,000 | AID 926, 2007; active = well fitted activation curve with a large enough effect in the main read-out, with a control signal flat, not every such curve was filed as active; inconclusive = small, poorly fitted or top-dose-only effect, or a change in a side signal; inactive = no such curve, though single readings can be large or run the other way; reference of the percent scale not stated here;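 also: the control signal comes from parental cells without the receptor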
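cAMP rise detected as CNG-channel membrane depolarization by fluorescent dye (emission 590 nm), 30 min after compound, following 60 min dye loading containing 100 uM RO 20-1724 at room temperature. Cells: TSHR/CNG HEK 293, with parental CNG HEK 293 as control.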
ERK AVP inh – qHTS Assay for Inhibitors of the ERK Signaling Pathway using a Homogeneous Screening Assay; HEK293-V1b, vasopressin-stimulated pERK AlphaScreen; Potency, µM (top dose mostly 57.5 µM), most hits filed as inhibitors; hit rate 0.99% among 72,000; AID 995, 2007; also: nearly all actives have a fitted effect of over 55% in size
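HEK293 cells stably expressing V1b receptor, preincubated 30 min at 37 °C with compound, then stimulated 5 min with 25 nM vasopressin. Phospho-ERK by AlphaScreen SureFire after 5 h RT; normalized to DMSO and vasopressin; AC50 by Hill fit.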
HEK293 cAMP cs – qHTS Assay for Agonists of the Thyroid Stimulating Hormone Receptor: Activators of Intracellular cAMP Concentrations in Parental HEK 293; parental HEK293 CNG cAMP sensor, membrane potential fluorescence; Potency, µM (series often up to 57.1 µM), usual class: activators; hit rate 2.5% among 73,000; also: nearly all actives have a fitted effect of over 55% in size
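Parental HEK 293 cells stably expressing a cAMP-gated CNG channel were loaded with membrane potential dye containing 100 uM RO 20-1724 for 60 min. Compound added for 30 min; depolarization read as fluorescence intensity at 590 nm.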
Tau filament bind – qHTS Assay for Tau Filament Binding; recombinant tau filaments, thioflavin S fluorescence, 15 h; filaments grown with octadecylsulfate alongside compound; Potency, µM (highest dose often 57.1 µM); hit rate 2% among 71,000;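 also: actives lower thioflavin S fluorescence by blocking filaments or displacing dye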
Target sequence (P10636 whole entry, looked up): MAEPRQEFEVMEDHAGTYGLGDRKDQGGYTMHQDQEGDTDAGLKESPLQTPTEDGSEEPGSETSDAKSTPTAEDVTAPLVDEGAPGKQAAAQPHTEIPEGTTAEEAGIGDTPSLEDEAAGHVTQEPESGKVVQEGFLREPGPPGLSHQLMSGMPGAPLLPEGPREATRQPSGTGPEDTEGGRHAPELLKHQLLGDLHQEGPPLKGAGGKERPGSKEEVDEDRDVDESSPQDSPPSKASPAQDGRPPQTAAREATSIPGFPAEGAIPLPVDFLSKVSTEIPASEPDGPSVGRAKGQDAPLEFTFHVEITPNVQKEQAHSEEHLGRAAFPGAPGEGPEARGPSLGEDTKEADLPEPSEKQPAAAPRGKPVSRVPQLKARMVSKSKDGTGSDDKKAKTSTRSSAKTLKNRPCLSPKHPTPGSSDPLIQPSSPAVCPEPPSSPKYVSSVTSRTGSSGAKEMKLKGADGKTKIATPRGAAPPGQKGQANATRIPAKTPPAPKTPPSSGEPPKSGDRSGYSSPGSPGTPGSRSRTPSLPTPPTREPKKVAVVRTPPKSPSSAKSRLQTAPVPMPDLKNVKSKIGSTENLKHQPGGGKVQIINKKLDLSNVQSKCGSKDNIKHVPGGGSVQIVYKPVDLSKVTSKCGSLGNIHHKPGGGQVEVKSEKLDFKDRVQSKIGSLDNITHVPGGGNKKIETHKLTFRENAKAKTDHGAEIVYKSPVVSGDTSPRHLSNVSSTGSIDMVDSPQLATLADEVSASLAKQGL
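Read-out: ThS fluorescence, 450 nm excitation/510 nm emission; lower signal marks blocked filament formation or displaced dye. Tau at 1 uM with 30 uM ODS, 10 uM ThS, 5 mM DTT, 100 mM NaCl, 10 mM HEPES pH 7.4; 15 h, 37 C.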
CRE Fsk mod – Cell signaling CRE-BLA (Fsk stim); CHO CRE-bla reporter (cAMP response element driving beta-lactamase), forskolin EC10, beta-lactamase ratio; Potency, µM (highest dose often 38.2 µM), most hits filed as activators; AID 662, 2007; hit rate 2.5% among 71,000; active = well fitted activation curve with a large enough effect in the signal ratio, with a control signal flat, not every such curve was filed as active; inconclusive = small, poorly fitted or top-dose-only effect, or effect the other way, or a change in a side signal; the % refers to the signal ratio
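The 460nm/530nm emission ratio after CCF4 loading defined %Activity, from which AC50 values were obtained. CRE-bla CHO cells received compound dilution series together with an EC10 level of NKH 477 for 3 hours at 37 degrees Celsius.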
Large screens that a line does not name were inactive. Hits are enriched below; roughly 7.6% of the tested compounds scored in any of these assays. Unless noted, calls follow the shape of the dose curve; as a rule, active = well fitted curve in the direction sought with a large enough effect; inconclusive = small, poorly fitted or top-dose-only effect, or another doubt; inactive = no such curve, though single readings can be large; an effect the other way counts as inactive or inconclusive.

CCOCCCn1c(=N)c(C(N)=S)cc2c(=O)n3cccc(C)c3nc21	ERK AVP inh inconclusive, CRE Fsk mod 12.6µM
COc1ccc(NC2c3ccccc3C(=O)N2c2cccnc2)cc1Cl (stereo not given)	none
COc1ccc(OC)c(NC2c3ccccc3C(=O)N2Cc2ccc3c(c2)OCO3)c1 (stereo not given)	Tau filament bind 20µM
COc1ccccc1-c1nc(C#N)c(N2CCN(c3cccc(Cl)c3)CC2)o1	TSHR agonist inconclusive, HEK293 cAMP cs inconclusive
c1cn(-c2cc(-c3ccc4c(c3)OCO4)ncn2)cn1	CRE Fsk mod inconclusive
Cc1cc(NC(=O)CSc2nnc(COc3cccc(C)c3C)n2Cc2ccco2)no1	none
CCN(CC)c1nc(C#N)nc(N(CC)CC)n1	TSHR agonist inconclusive, HEK293 cAMP cs inconclusive, CRE Fsk mod 10µM
O=C(Nc1c(F)cc(F)cc1Br)c1cc(-c2ccco2)on1	none
CC1CC[C@]2(CO)CC[C@]3(C)C(=CCC4[C@@]5(C)CCC(O)C(C)(C)C5CC[C@@]43C)C2C1C (stereo not given in full)	none (no result: TSHR agonist, HEK293 cAMP cs, Tau filament bind, CRE Fsk mod)
COc1cccc(-c2cc(NCc3ccccc3OC)ncn2)c1	TSHR agonist inconclusive, HEK293 cAMP cs inconclusive, CRE Fsk mod inconclusive
Cn1cccc1C(=O)N1CCC2(CCCN(C(c3ccccc3)c3ccccc3)C2)CC1	ERK AVP inh inconclusive, CRE Fsk mod inconclusive
COc1cc(C(=O)Oc2c(CN3CCOCC3)cc(Cl)c3cccnc23)cc(OC)c1OC	ERK AVP inh inconclusive, Tau filament bind inconclusive, CRE Fsk mod 7.9µM
COc1ccc2[nH]c3c(c2c1)CN(C)CC3	Tau filament bind 25µM, CRE Fsk mod inconclusive
Cc1cccc(NS(=O)(=O)c2ccc(Cl)c(C(=O)O)c2)c1	none (no result: ERK AVP inh, Tau filament bind, CRE Fsk mod)
Nc1c(C(=O)Nc2ccccc2)sc2nc(-c3ccco3)ccc12	ERK AVP inh 32µM, Tau filament bind 2µM, CRE Fsk mod inconclusive
COc1cc(NC(=O)c2ccc(C)cc2)c(OC)cc1NC(=O)CN1CCOCC1	none
COC(=O)[C@@]1(Cc2ccc(OC)cc2)[C@H]2c3cc(C(=O)N(C)C)n(Cc4ccc(O)c(OC)c4)c3C[C@H]2CN1C(=O)c1ccccc1	TSHR agonist inconclusive, HEK293 cAMP cs inconclusive, CRE Fsk mod inconclusive
CC1=Nn2c(nnc2-c2n[nH]c3c2CCC3)SC1	CRE Fsk mod inconclusive
O=C(Nc1ccc(N2CCOCC2)cc1)c1ccc2nc(-c3ccco3)c(-c3ccco3)nc2c1	ERK AVP inh inconclusive, Tau filament bind 7.9µM
O=C1c2ccccc2C(Nc2ccc3c(c2)OCO3)N1Cc1ccco1 (stereo not given)	ERK AVP inh 25.1µM, Tau filament bind 12.6µM
C#CCCCO/N=C1/C[C@@H](O)[C@@H](O)[C@@H]2[C@@H]3C(=O)N(C[C@@H]4CCCO4)C(=O)[C@H]3CC[C@@H]12	none (no result: Tau filament bind, CRE Fsk mod)
CCN(Cc1ccccc1)C(c1ccccn1)c1nnnn1C(C)(C)CC (stereo not given)	TSHR agonist inconclusive, HEK293 cAMP cs 5µM, CRE Fsk mod inconclusive
CSc1nc(N2CCOCC2)c2c(c1C#N)CCCCC2	TSHR agonist inconclusive, HEK293 cAMP cs 25.1µM
CC(=O)C(Sc1nc(N2CCOCC2)nc(N2CCOCC2)n1)C(=O)Nc1ccccc1 (stereo not given)	CRE Fsk mod inconclusive
O=c1c(-c2ccccc2)nc2cnc(Oc3ccccc3)nc2n1Cc1cccs1	Tau filament bind inconclusive
Cc1ccccc1N1OC2C(=O)N(c3ccc(F)cc3)C(=O)C2C1c1ccccn1 (stereo not given)	TSHR agonist inconclusive, HEK293 cAMP cs 20µM, CRE Fsk mod inconclusive
O=C(CSc1nnc(-c2ccc(Cl)cc2)n1Cc1ccco1)c1cccs1	TSHR agonist inconclusive, HEK293 cAMP cs 16µM, CRE Fsk mod inconclusive
O=C(CSc1nc2ccccc2[nH]1)c1ccc2c(c1)OCO2	none
CCOc1cccc(C(=O)Nc2ccc(N(CC)CC)cc2)c1	ERK AVP inh inconclusive, Tau filament bind 3.2µM
COC(=O)c1ccccc1NC(=O)COc1ccccc1	TSHR agonist inconclusive, HEK293 cAMP cs 32µM, CRE Fsk mod inconclusive
O=c1c(-c2ccc(Cl)cc2)nc2cnc(Nc3ccccc3)nc2n1C[C@H]1CCCO1	CRE Fsk mod inconclusive
Cc1noc(C)c1CSCC(=O)N1CCN(c2ccc(F)cc2)CC1	TSHR agonist inconclusive, HEK293 cAMP cs inconclusive
N=c1ccn2c(n1)O[C@@H]1[C@@H](O)[C@H](CO)O[C@H]12	none
CO[C@@H]1COC(=O)[C@@H](CCSC)NC(=O)C/C=C\[C@@H](C)COC(=O)CCC[C@H]1C	none (no result: Tau filament bind, CRE Fsk mod)
CCCCn1c(SCC(=O)OC)nc2c1c(=O)n(C)c(=O)n2C	ERK AVP inh 15.8µM, CRE Fsk mod inconclusive
CCCc1nc2oc3c(NCCN4CCOCC4)ncnc3c2c2c1CCCC2	CRE Fsk mod 0.79µM
CN(C)c1ncc2nc(-c3ccc(Cl)cc3)c(=O)n(C[C@H]3CCCO3)c2n1	CRE Fsk mod 3.98µM
O=C1C=C[C@@H](O)[C@@H]2[C@H]3C(=O)N(c4ccc(F)cc4F)C(=O)[C@@H]3CC[C@@H]12	none (no result: Tau filament bind, CRE Fsk mod)
O=C(c1cccc(F)c1)N1CCC2(CC1)CN(c1ccccc1)C2	none
Cc1ccc(S(=O)(=O)NC(=O)NN2CCCCCC2)cc1	none
O=S(=O)(c1ccc(S(=O)(=O)N2CCCC2)cc1)N1CCCCCC1	none
O=C(C1CCC(CNS(=O)(=O)c2cccs2)CC1)N1CCCCC1 (stereo not given)	none
O=c1/c(=C/c2ccco2)sc2nc(-c3ccccc3Br)nn12	none
CCOc1ccccc1OCc1nn2c(-c3ccc(C)cc3)nnc2s1	TSHR agonist inconclusive, HEK293 cAMP cs 25µM, CRE Fsk mod inconclusive
O=c1c(-c2cc(F)cc(F)c2)nc2cnc(N3CCOCC3)nc2n1Cc1cccs1	CRE Fsk mod 0.63µM
COc1ccc(N2CCn3c2nc2c3c(=O)n(CCc3ccccc3)c(=O)n2C)c(OC)c1	none
CCCn1c(-c2ccc(F)cc2)nc2c(N3CCCN(Cc4ccccc4)CC3)nc(C)nc21	TSHR agonist inconclusive, HEK293 cAMP cs inconclusive
COc1ccc(-c2nc(C#N)c(N3CC(C)OC(C)C3)o2)cc1OC (stereo not given)	none (no result: TSHR agonist)
Cc1cc(C(=O)N[C@@H](c2ccccc2)[C@]2(C)C[C@H]2[C@@H](C)C(=O)Nc2ccc3ccccc3c2)no1	TSHR agonist inconclusive, HEK293 cAMP cs inconclusive, CRE Fsk mod inconclusive
Cn1cccc1C(=O)N1CCC[C@@]2(CCN(C(c3ccccc3)c3ccccc3)C2)C1	TSHR agonist inconclusive, HEK293 cAMP cs 10µM
COc1cccc(Nc2ncc3nc(C)c(=O)n(Cc4cccs4)c3n2)c1	TSHR agonist inconclusive, HEK293 cAMP cs 3.2µM, CRE Fsk mod inconclusive

Screening results from PubChem.
